Results from the antibiotic and cytotoxicity screens of Wong et al. (2023).
The whole screen tested about 39,000 compounds, of which about 3,300 (8.5%) were called active. The sample as a whole holds a higher share of actives than the screen did.

Each molecule was assayed on HepG2 (assay: cytotoxicity call (relative viability < 0.9)). Conditions: 10 µM.
For `C[C@H](CO)N1C[C@H](C)[C@@H](CN(C)S(C)(=O)=O)Oc2cc(C#Cc3ccc(F)cc3)ccc2S1(=O)=O`, the cytotoxicity call was “inactive”.
With `C[C@@H]1CN([C@@H](C)CO)C(=O)c2cccc(NC(=O)Nc3ccc(F)cc3)c2O[C@H]1CN(C)Cc1ccc(C(=O)Nc2ccccc2N)cc1` the cytotoxicity call was “inactive”.
In the case of `Cc1noc(C)c1S(=O)(=O)Nc1ccc2c(c1)C(=O)N([C@@H](C)CO)C[C@H](C)[C@@H](CN(C)S(=O)(=O)c1cn(C)cn1)OCCCC[C@H](C)O2`, the cytotoxicity call is reported as “inactive”.
For `O=C(NO)c1ccc(-c2cn(CC(=O)N3CCOCC3)nn2)s1`, the cytotoxicity call was “inactive”.
For `COc1ccc(S(=O)(=O)Nc2ccc3c(c2)CC(=O)N([C@@H](C)CO)C[C@@H](C)[C@H](CN(C)C)O3)cc1`, the cytotoxicity call was “inactive”.
`COc1ccc(S(=O)(=O)Nc2cccc3c2O[C@H](CN(C)Cc2ccc(Cl)c(Cl)c2)[C@H](C)CN([C@@H](C)CO)C3=O)cc1` was tested, and the cytotoxicity call was “active”.
`C[C@H](CO)N1C[C@H](C)[C@H](CN(C)S(=O)(=O)c2cccs2)OCCCC[C@H](C)Oc2ccc(NC(=O)Cc3ccccc3)cc2C1=O` was tested, and the cytotoxicity call was “inactive”.
`Cc1cc(C(C)(C)C)c(O)c(C(C)(C)C)c1` was tested, and the cytotoxicity call was “active”.
In the case of `Cc1ccc(S(=O)(=O)N(C)C[C@H]2Oc3ccc(N(C)C)cc3CC(=O)N([C@H](C)CO)C[C@H]2C)cc1`, the cytotoxicity call is reported as “inactive”.
With `C[C@@H]1CCCCO[C@@H](CN(C)C(=O)Cc2ccccc2)[C@@H](C)CN([C@H](C)CO)C(=O)c2cc(NS(=O)(=O)c3ccc(F)cc3)ccc2O1` the cytotoxicity call was “inactive”.
`C[C@H](CO)N1C[C@H](C)[C@@H](CN(C)Cc2ccc(C(F)(F)F)cc2)Oc2ccc(NC(=O)Cc3ccccc3)cc2CC1=O` was tested, and the cytotoxicity call was “inactive”.
For `Cc1ccc(-c2cnc3c(c2)C(=O)N([C@@H](C)CO)C[C@H](C)[C@H](CN(C)C(=O)Cc2ccncc2)O3)cc1`, the cytotoxicity call was “inactive”.
In the case of `COc1ccc(S(=O)(=O)Nc2ccc3c(c2)C(=O)N(C)C[C@@H](OC)[C@H](C)CN(C(=O)NC(C)C)[C@H](C)CO3)cc1`, the cytotoxicity call is reported as “inactive”.
With `C[C@H]1CCCCO[C@H](CN(C)C(=O)Nc2ccc(F)cc2)[C@@H](C)CN([C@@H](C)CO)C(=O)c2cc(NS(=O)(=O)c3ccccc3)ccc2O1` the cytotoxicity call was “inactive”.
For `C[C@@H]1CN([C@@H](C)CO)C(=O)c2cc(NS(=O)(=O)c3cccs3)ccc2O[C@H]1CN(C)Cc1ccc(Cl)c(Cl)c1`, the cytotoxicity call was “inactive”.
`COCC(=O)N1CC[C@]2(CC1)CN([C@H](CO)c1c2c2ccc(cc2n1C)OC)C(=O)CN1CCOCC1` was tested, and the cytotoxicity call was “inactive”.
For `COc1ccc(NC(=O)Nc2ccc3c(c2)C(=O)N([C@@H](C)CO)C[C@@H](C)[C@H](CN(C)S(=O)(=O)c2ccccc2)OCCCC[C@H](C)O3)cc1`, the cytotoxicity call was “inactive”.
`CC(C)NC(=O)N(C)C[C@H]1Oc2c(NS(=O)(=O)c3ccc(F)cc3)cccc2C(=O)N([C@H](C)CO)C[C@@H]1C` was tested, and the cytotoxicity call was “inactive”.
In the case of `COc1ccc(NC(=O)N(C)C[C@H]2OCCCC[C@@H](C)Oc3ccc(NS(=O)(=O)c4ccccc4)cc3C(=O)N([C@@H](C)CO)C[C@H]2C)cc1`, the cytotoxicity call is reported as “inactive”.
With `CN1CCN(C(=O)C[C@@H]2CC[C@H]3[C@@H](COc4ccc(NC(=O)C5CCOCC5)cc4C(=O)N3C)O2)CC1` the cytotoxicity call was “inactive”.
`COc1ccc(CN(C)C[C@@H]2OCCCC[C@H](C)Oc3ccc(NC(=O)Nc4cccc5ccccc45)cc3C(=O)N([C@@H](C)CO)C[C@H]2C)cc1` was tested, and the cytotoxicity call was “active”.
`C[C@@H]1CN([C@@H](C)CO)C(=O)c2cc(NC(=O)C3CCCCC3)ccc2O[C@@H](C)CCCCO[C@@H]1CN(C)C(=O)Nc1cccc2ccccc12` was tested, and the cytotoxicity call was “active”.
With `C[C@@H]1CN([C@@H](C)CO)C(=O)c2cc(NC(=O)CCC(F)(F)F)ccc2O[C@@H](C)CCCCO[C@H]1CN(C)C(=O)Nc1ccc(C(F)(F)F)cc1` the cytotoxicity call was “inactive”.
For `NCCc1ccc(O)c(O)c1`, the cytotoxicity call was “inactive”.
With `CNC(=O)[C@@]12CCC3(CCN(C(=O)COC)CC3)[C@H]1CN(S(C)(=O)=O)C2` the cytotoxicity call was “inactive”.
`Cc1ccc(S(=O)(=O)Nc2ccc3c(c2)C(=O)N([C@H](C)CO)C[C@H](C)[C@H](CN(C)C(=O)Nc2ccc(C(F)(F)F)cc2)OCCCC[C@H](C)O3)cc1` was tested, and the cytotoxicity call was “active”.
`C[C@@H]1CN([C@H](C)CO)C(=O)CCCn2cc(nn2)CO[C@@H]1CN(C)C(=O)Nc1ccccc1C(F)(F)F` was tested, and the cytotoxicity call was “active”.
In the case of `Oc1ccc(F)c2ccccc12`, the cytotoxicity call is reported as “inactive”.
In the case of `CCC(=O)N(C)C[C@@H]1Oc2ncc(C#C[C@H](C)O)cc2C(=O)N([C@@H](C)CO)C[C@H]1C`, the cytotoxicity call is reported as “inactive”.
For `O=C(O)CNC(=O)C(=O)O`, the cytotoxicity call was “active”.
In the case of `C[C@H]1CC/C=C\[C@H]2O[C@@]34C=CCN(c5ccc(Cl)cc5)C(=O)[C@H]3N(CCO)C(=O)[C@]4(C)[C@@H]2C(=O)O1`, the cytotoxicity call is reported as “inactive”.
With `C=CC(C)(O)CCC1C(C)(O)CCC2C(C)(C)CCCC21C` (configuration not stated) the cytotoxicity call was “inactive”.
With `C[C@@H]1CN([C@H](C)CO)C(=O)c2cc(NC(=O)Cn3cnnn3)ccc2O[C@H]1CN(C)S(=O)(=O)c1cn(C)cn1` the cytotoxicity call was “inactive”.
With `COc1ccccc1[C@@H](NC(=O)C1CCN(Cc2ccc(Oc3ccccc3)cc2)CC1)c1ccccn1` the cytotoxicity call was “inactive”.
`C[C@@H]1CN([C@H](C)CO)C(=O)c2cc(NC(=O)Nc3ccc(C(F)(F)F)cc3)ccc2O[C@@H](C)CCCCO[C@H]1CN(C)C(=O)C1CCCCC1` was tested, and the cytotoxicity call was “inactive”.
For `COc1ccc(S(=O)(=O)N(C)C[C@H]2OCCCC[C@H](C)Oc3ccc(NC(=O)Nc4c(C)noc4C)cc3C(=O)N([C@H](C)CO)C[C@@H]2C)cc1`, the cytotoxicity call was “inactive”.
With `C[C@@H]1CN([C@@H](C)CO)C(=O)c2cc(NC(=O)Nc3ccc(C(F)(F)F)cc3)ccc2O[C@@H](C)CCCCO[C@H]1CN(C)Cc1ccccc1` the cytotoxicity call was “active”.
For `[N-]=[N+]=Nc1ccccc1[C@@H]1OC(c2ccc(OCCCO)cc2)=N[C@]1(CCS(=O)(=O)c1ccccc1)C(=O)NC[C@@H](O)CO`, the cytotoxicity call was “inactive”.
For `Cc1ccc(Cn2c3ccccc3c3ccccc32)cc1`, the cytotoxicity call was “inactive”.
For `CC(C)NC(=O)N(C)C[C@@H]1Oc2ccc(NC(=O)Nc3ccc4c(c3)OCO4)cc2C(=O)N([C@H](C)CO)C[C@H]1C`, the cytotoxicity call was “inactive”.
`C[C@H]1CN([C@@H](C)CO)S(=O)(=O)c2ccc(C#Cc3ccc(F)cc3)cc2O[C@@H]1CN(C)C(=O)CN(C)C` was tested, and the cytotoxicity call was “inactive”.
With `O=C(C[C@@H]1C[C@@H]2c3cc(NC(=O)Nc4ccc(C(F)(F)F)cc4)ccc3O[C@@H]2[C@H](CO)O1)NC1CCCCC1` the cytotoxicity call was “active”.
For `C[C@H]1CN([C@@H](C)CO)C(=O)c2cccc(NS(C)(=O)=O)c2O[C@H]1CN(C)C(=O)NC1CCCCC1`, the cytotoxicity call was “inactive”.
With `CC(C)(C)OC(=O)CC[C@@]12N=C(c3ccc(OCCCO)cc3)O[C@@H]1c1ccccc1CN(Cc1ccccc1)C2=O` the cytotoxicity call was “active”.
In the case of `COc1ccc(S(=O)(=O)N(C)C[C@@H]2OCCCC[C@@H](C)Oc3ccc(NS(=O)(=O)c4cn(C)cn4)cc3C(=O)N([C@H](C)CO)C[C@@H]2C)cc1`, the cytotoxicity call is reported as “inactive”.
With `C[C@@H]1CN([C@@H](C)CO)C(=O)c2cc(NS(=O)(=O)c3cccs3)ccc2O[C@@H]1CN(C)Cc1ccc(-c2ccccc2)cc1` the cytotoxicity call was “inactive”.
`COc1ccc(CN(C)C[C@H]2OCCCC[C@@H](C)Oc3ccc(NS(=O)(=O)c4cccs4)cc3C(=O)N([C@H](C)CO)C[C@@H]2C)cc1` was tested, and the cytotoxicity call was “inactive”.
